Measured values reported in PubChem BioAssay (NCI).
Values joined by “and” are separate entries in the source; they are usually repeats but may differ in a detail not shown here. Equal values may be shown once. Compounds without any hit were thinned out: in the full panel of roughly 83,000, 20% have a hit.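 In brief: 96-well plates, 48 h treatment, single concentration, percent growth endpoint.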 Values without a mark were called inactive. Active and inactive are the calls of the source. How the source made its calls: active means growth percent below 10; inactive means the rest.

System: MDA-MB-468 breast
Assay: NCI-60 one-dose screen, 48 h (100 = growth as untreated, 0 = no growth, -100 = all killed)
Conditions: 10 µM unless noted

| SMILES | growth |
| --- | --- |
| N#Cc1c(-c2ccccn2)[nH]c(=S)[nH]c1=O | 110% |
| COc1ccc(-c2nc3c(N)c(CO)c(C)nc3o2)cc1 | 67.5% |
| O=C(COc1ccc(/C=C2\C(=O)Nc3ccc(F)cc32)cc1)Nc1ccccc1 | 98.5% |
| COC(=O)CCCCCn1c2ccccc2c2c3c(c4c5ccccc5[nH]c4c21)C(=O)N(O)C3=O | 45.3% |
| COc1ccc(-c2c3c(nn2-c2ccc(N)cc2)CCc2cnoc2-3)cc1OC | 92.8% |
| O=C(NNc1nc2cc(F)ccc2n2c(CO)ccc12)c1cnccn1 | -14% (active) |
| COc1cccc(C(=O)NNc2nc(Cl)nc(N3CCN(C(c4ccccc4)c4ccccc4)CC3)n2)c1 | -17.1% (active) |
| COC(=O)c1nc(-c2ccccc2)oc1S(=O)(=O)N1CCN(c2cccc(Cl)c2)CC1 | 46.6% |
| CCCCCC(=O)c1ccc(OCCCN2CCN(C(=O)OCC)CC2)cc1 | 47.5% |
| c1ccc2c(c1)ncn2-c1nc2ccccc2n2c1nc1ccccc12 | -40.5% (active) |
| CCCCCC(=O)OCC(=O)O[C@@H]1C[C@]2(C(C)C)O[C@@]1(C)[C@@H]1CC[C@@H](C)[C@H]1[C@@H]2OC(=O)/C=C/c1ccccc1 | 70% |
| COc1cc(-c2nc3occn3c2-c2ccnc(NCCNS(=O)(=O)c3ccc(Cl)cc3)n2)ccc1F | 63.1% |
| CN(C)c1ccc(/C=N/NC(=O)COc2cc(=O)n(C)c3ccccc23)cc1 | 105% |
| O=c1cc(-c2ccccc2)nc2sc(-c3c[nH]c4ccc(F)cc34)nn12 | 67.4% |
| C=C(C)C(=O)Nc1ccc(NC(C)C)cc1 | 111% |
| CN1C(=O)NC(Cc2c[nH]c3c(Cl)cccc23)C1=O (stereo not given) | 110% |
| Cc1cc(O)c(=O)cc2c1C[C@H]1CC(C)(C)/C=C/C[C@]3(C)Oc4cc(=O)c(O)cc(C)c4C[C@H]3C[C@H](O)[C@@]1(C)O2 | -16.7% (active) and -22.9% (active) |
| CC#CC(=O)N1CCC[C@H]1c1nc(-c2ccc(C(=O)Nc3ccccn3)cc2)c2c(N)nccn12 | 59.6% |
| O=C(O)c1ccc(-c2nn(-c3ccc(C(F)(F)F)cc3)cc2CNc2ccc(Oc3ccccc3)cc2)cc1 | 117% |
| COc1ccc(-c2cnnn2-c2cc(OC)c3c(c2)OCO3)cc1 | 40.9% |

| SMILES | growth |
| --- | --- |
| C#CCN1C(=O)c2ccccc2N(CC#C)C12CCN(Cc1cn(CC(=O)Nc3ccccc3C(N)=O)nn1)CC2 | 72.6% |
| O=C1c2ccccc2C(=O)C1c1ccc(Br)cc1 | 115% |
| COc1cccc2nc(Nc3ccc(NC(=O)c4ccc5ncccc5c4)cc3)ccc12 | 88.9% |
| CCCCCCCOc1cccc(/C=C2/C(=O)N=C3SCCCN32)c1 | 56.8% |
| CCCCNNC(=O)c1ccc(Br)cc1 | 60.1% |
| CC[C@H]1[C@@H]2C=C[C@@H]3[C@H]4C/C=C\C(=O)NCCC[C@@H]5NC(=O)/C(=C(O)/C=C/[C@@H]4C[C@@H]3[C@H]2C[C@H]1C)C5=O | 76.8% |
| O=C(Nc1cn[nH]c1-c1nc2ccc(CN3CCOCC3)cc2[nH]1)NC1CC1 | 25.5% |
| CCC(=O)NC(O)C(Cl)(Cl)C(C)Cl (stereo not given) | 92.5% |
| CCCCCCOc1ccc(/C=N/NC(N)=S)cc1 | 66.9% |
| Cc1ccc(S(=O)(=O)n2cc(C(=O)C(=O)N3CCCCC3)c3ccccc32)cc1 | 40.2% |
| CC(C)(C)CC(C)(C)Nc1c(-c2ccc(C(F)(F)F)cc2)nc2cnccn12 | 100% |
| Nc1nc(N)c2cc(Sc3cccc(C(F)(F)F)c3)ccc2n1 | -4.8% (active) |
| COc1ccc(N2CCN(CC(=O)N3CCN(c4nnc(-c5ccccc5)c(-c5ccccc5)n4)CC3)CC2)cc1 | 50.6% |
| Nc1nc(=O)c2ccccc2s1 | 109% |
| COc1ccccc1/C=C/C=N/NC1=NC2C(S1)N(C)C(=O)N2c1ccccc1 (stereo not given) | 38.5% |
| CCOC(=O)C(N)Cc1cc(I)c(O)c(I)c1 (stereo not given) | 101% and 113% |
| COc1cc(CCN=Cc2ccccc2O)c([N+](=O)[O-])cc1OC | 113% |
| O=C(CCc1nnc2sc(-c3ccc(Cl)cc3Cl)nn12)c1nc2ccccc2[nH]1 | -56.2% (active) |
| Nc1nc(N)c2cc(Sc3ccc4ccccc4c3)ccc2n1 | 10.2% |
| CC(C)(C)c1cc(NC(=O)Nc2ccc(-c3cn4c5c(sc4n3)CCc3cn(CCCN4CCCCC4)cc3-5)cc2)no1 | -76% (active) |
